# Results reported in PubChem BioAssay AID371 (SRMLSC, 2006).
# The whole screen tested about 3,300 compounds, of which about 280 (8.5%) were called active. The sample as a whole holds a higher share of actives than the screen did. Values without a mark were called inactive.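 How the source made its calls: active means mean growth inhibition over the two runs of 50% or more; inactive means mean growth inhibition under 50%.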
# Experiment: A549 NSCLC cell proliferation inhibitors – ATP luminescence, human non-small cell lung line, primary screen (AID 371);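 further: compound exposure lasted 72 h before the ATP read; 0% = untreated cell signal and 100% = no luminescence left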
# Details: at 10 µM, stronger effect = higher value
row,Compound,growth inhibition
1,O=C(c1ccco1)C12CN3CN(CN(C3)C1)C2,-3.02%
2,O=c1c(C=NCCN2CCNCC2)c(O)n(C2CCCCC2)c(=O)n1C1CCCCC1,82.3% (active)
3,CCN(CC)CCCNC(=O)c1c(O)c2ccccc2n(Cc2ccccc2)c1=O,91.6% (active)
4,CCN(CC)c1ccc(N=Cc2c(O)n(-c3ccccc3C)c(=O)[nH]c2=O)cc1,29.6%
5,O=c1[nH]c(=O)n(Cc2ccccc2)c(O)c1C=NCCN1CCNCC1,4.69%
6,CNCCc1nc(N)n[nH]1,1.61%
7,Cc1c2ccncc2c(C)c2c1[nH]c1ccccc12,95% (active)
8,O=C1C2CCN(CC2)[C@@H]1Cc1ccc2ccccc2c1O,7.73%
9,CCCCOCCCn1c(N)c(C(=O)OCCOC)c2nc3ccccc3nc21,23.4%
10,COc1ccc2[nH]cc(CCN(C)C)c2c1,1.86%
11,Cc1ccc2c(c1)[C@@H]1CN(C)CC[C@@H]1N2C(=O)Nc1cccc(C(F)(F)F)c1,83% (active)
12,c1ccc2c(c1)[nH]c1cnccc12,-5.8%
13,O=c1[nH]c(=O)n(C2CCCCC2)c(O)c1C=NCCCn1ccnc1,3.81%
14,C=CCn1c(O)c(C=NCCN(C)C)c(=O)[nH]c1=O,2.68%
15,O=C(Nc1ccncc1)c1c(O)c2ccccc2n(Cc2ccccc2)c1=O,68.1% (active)
16,COCCOC(=O)C1=C(N)Oc2c(c(=O)oc3ccccc23)[C@@]12C(=O)Nc1ccccc12,-4.66%
17,CCOC(=O)c1cc(C)n(CCc2cnc[nH]2)c1C,9.02%
18,Cn1c(O)c(C=NCCCNC2CCCCC2)c(=O)n(C)c1=O,0.52%
19,CC(C)(C)OC(=O)c1c(N)n(Cc2ccco2)c2nc3ccccc3nc12,56.9% (active)
20,CC1CCC(C(C)C)C(OP(N)(=O)c2ccccc2)C1 (stereo not given),16.9%
21,CCCc1nc2ccccc2c(=O)n1-c1ccccc1OC,-0.02%
22,C=CCC1(CN2CCCCCC2=O)C(=O)NC(=O)NC1=O,2.99%
23,OCCOCC#CCN1CCOCC1,0.81%
24,COc1cc2[nH]c(=O)n(-c3cccc(Cl)c3)c(=O)c2cc1OC,3.67%

row,Compound,growth inhibition
1,CCCCNC(=O)Nc1ccc(C(O)(C(=O)OCC)C(F)(F)F)cc1 (stereo not given),-3.41%
2,O=P(c1ccccc1)(c1ccccc1)N1CCCCC1,8.66%
3,CC(=NCCO)c1c(O)n(C)c(=O)n(C)c1=O,-4.52%
4,c1ccc(Cn2ccnc2)cc1,8.97%
5,COCCOC(=O)c1c(N)n(Cc2ccco2)c2nc3ccccc3nc12,12.9%
6,COCC(C)OC(=O)c1c(N)n(Cc2ccco2)c2nc3ccccc3nc12 (stereo not given),14%
7,CC(C)[C@H]1C(=O)N2CCC[C@H]2[C@]2(O)O[C@](NC(=O)[C@@H]3C=C4c5cccc6[nH]cc(c56)C[C@H]4N(C)C3)(C(C)C)C(=O)N12,37.3%
8,OC(c1ccc(F)cc1)C(c1ccccc1)N1CCOCC1 (stereo not given),7.16%
9,C[C@H]1CCC/C=C/C2C[C@H](O)CC2[C@H](O)/C=C/C(=O)O1 (stereo not given in full),76% (active)
10,O=c1[nH]c(=O)n(Cc2ccccc2)c(O)c1C=NCCN1CCOCC1,-6.38%
11,CC(C)[C@@]1(NC(=O)[C@@H]2C=C3c4cccc5[nH]cc(c45)C[C@H]3N(C)C2)O[C@@]2(O)[C@@H]3CCCN3C(=O)[C@H](Cc3ccccc3)N2C1=O,35.2%
12,Clc1ccc(CSC(Cn2ccnc2)c2ccc(Cl)cc2Cl)cc1 (stereo not given),93.2% (active)
13,CC1=C(C(=O)OC(C)C)[C@]2(C(=O)N(CC(N)=O)c3ccccc32)C(C#N)=C(N)O1,5.06%
14,CCCCOCCCn1c(N)c(C(=O)OC(C)COC)c2nc3ccccc3nc21 (stereo not given),36.6%
15,Nc1c(C(=O)NCc2ccco2)c2nc3ccccc3nc2n1CCN1CCCCC1,91.8% (active)
16,COc1cccc(-n2c(C)nc3ccccc3c2=O)c1,9.28%
17,O=c1[nH]c(O)c(C=NC2CCN(Cc3ccccc3)CC2)c(=O)[nH]1,6%
18,Cc1c(N=Cc2c(O)n(CCc3ccccc3)c(=O)[nH]c2=O)c(=O)n(-c2ccccc2)n1C,79.2% (active)
19,O=c1[nH]c(=O)n(Cc2ccco2)c(O)c1C=NCc1ccc2c(c1)OCO2,18.1%
20,O=c1[nH]c(=O)n(-c2cccc(Cl)c2)c(O)c1C=NCCN1CCCCC1,4.68%
21,CC1CN=C(Nc2ccc(N(C)C)cc2)S1 (stereo not given),0.47%
22,O=c1[nH]c(=O)n(CCc2ccccc2)c(O)c1C=NCCN1CCNCC1,-7.13%
23,CCOc1ccccc1-n1c(O)c(C=Nc2ccc(N(CC)CC)cc2)c(=O)[nH]c1=O,45.4%
24,CCCCCCn1c(O)c(C=NCCN2CCCCC2)c(=O)[nH]c1=O,-5.08%

row,Compound,growth inhibition
1,CCCCC1(CN2CCCC2=O)C(=O)NC(=O)NC1=O,3.02%
2,O=C(COc1ccc2ccccc2c1)N1CCN(C2CCN(Cc3ccccc3)CC2)CC1,36.9%
3,Clc1ccc(COC(Cn2ccnc2)c2ccc(Cl)cc2Cl)c(Cl)c1 (stereo not given),92.5% (active)
4,CCCCSP1(=S)NCCCN1,2.57%
5,COc1ccc(Cn2c(O)c(C=NCCCn3ccnc3)c(=O)[nH]c2=O)cc1,-7.41%
6,CCCCCCn1c(O)c(C=Nc2c(C)n(C)n(-c3ccccc3)c2=O)c(=O)[nH]c1=O,6.23%
7,CCOc1ccccc1-n1c(O)c(C=Nc2c(C)n(C)n(-c3ccccc3)c2=O)c(=O)[nH]c1=O,0.12%
8,C[C@H]1CCCC(=O)CCCCCc2cc(O)cc(O)c2C(=O)O1,52.1% (active)
9,O=C1c2ccccc2C(=O)N1Cc1nc2ccccc2c(=O)n1-c1cccnc1,-0.22%
10,Cc1c(N=Cc2c(O)n(CCc3ccc(F)cc3)c(=O)[nH]c2=O)c(=O)n(-c2ccccc2)n1C,12.3%
11,CC(C)OC(=O)c1c(N)n(Cc2ccco2)c2nc3ccccc3nc12,18.6%
12,Cn1c(O)c(C(=O)c2ccccc2Cl)c(=O)n(C)c1=O,2.11%
13,CCC(=NCCOc1ccc(Cl)cc1)c1c(O)n(C)c(=O)n(C)c1=O,55.2% (active)
14,CCCN(CC#CCO)CCC,0.1%
15,CN(C)CCOC(=O)c1cn(Cc2ccccc2)c2ccccc12,61.2% (active)
16,CCOc1ccc(Cc2c(O)[nH]c(=O)[nH]c2=O)cc1,-5.3%
17,CCN(CC)CCN=Cc1c(O)n(CCc2ccccc2)c(=O)[nH]c1=O,2.4%
18,Nc1c(C(=O)NCc2ccco2)c2nc3ccccc3nc2n1Cc1ccc(F)cc1,86.7% (active)
19,CC(C)[C@@]1(NC(=O)[C@@H]2C[C@@H]3c4cccc5[nH]cc(c45)C[C@H]3N(C)C2)O[C@@]2(O)[C@@H]3CCCN3C(=O)[C@H](Cc3ccccc3)N2C1=O,85.1% (active)
20,CCCCCCn1c(O)c(C(C)=NC)c(=O)[nH]c1=O,8.94%
21,CN1CCc2c(c(N3CCCCC3)nc3n[nH]c(N)c23)C1,0.74%
22,CCCCSP1(=S)NCCCO1 (stereo not given),19.6%
23,CN1CCc2nc(SCC(=O)OC(C)(C)C)c(C#N)cc2C1,25.1%
24,COc1ccc(C(=O)CN2CCOCC2)cc1F,16%

row,Compound,growth inhibition
1,OC1(c2ccc(F)cc2)CCNC1 (stereo not given),-3.04%
2,CCCC12CN3CN(C1)CC(CCC)(C3)C2O (stereo not given),-0.83%
3,Cc1c(N=Cc2c(O)n(Cc3ccco3)c(=O)[nH]c2=O)c(=O)n(-c2ccccc2)n1C,-0.44%
4,CC(=O)C1(c2ccccc2)CCNCC1,2.01%
5,O=c1[nH]c(=O)n(Cc2ccco2)c(O)c1C=NCCN1CCOCC1,0.93%
6,O=C(O)CCCc1ccc(N(CCCl)CCCl)cc1,50.8% (active)
7,C[C@@]1(CO)[C@H](O)CC[C@@]2(C)[C@H]1CC[C@H]1C[C@@H]3C[C@@]12CC[C@]3(O)CO,69.6% (active)
8,CCOCCN1CCC(OC(C)=O)C(C)C1 (stereo not given),1.45%
9,CN1CCC(OC(=O)C2c3ccccc3Oc3ccccc32)CC1,13%
10,CCOc1ccc(-n2c(O)c(C=Nc3ccc(N(CC)CC)cc3)c(=O)[nH]c2=O)cc1,9.98%
11,Clc1ccc(COC(Cn2ccnc2)c2ccc(Cl)cc2Cl)cc1 (stereo not given),91.6% (active)
12,CC(=O)OC1(c2ccc(C)cc2)CN2CCC1c1ccccc12 (stereo not given),6.24%
13,OC(Cc1ccccc1)(c1ccccc1)C1CN2CCC1CC2 (stereo not given),34.4%
14,CCC(=NCCN1CCCCC1)c1c(O)n(C)c(=O)n(C)c1=O,-4.37%
15,CCN(CC)CCCC(C)N=C(c1ccccc1)c1c(O)n(C)c(=O)n(C)c1=O (stereo not given),7.06%
16,CCOC(C(=O)OCC(O)CN(CC)CC)(c1ccccc1)c1ccccc1 (stereo not given),15.7%
17,O=c1[nH]c(=O)n(CCc2ccccc2)c(O)c1C=NCCCn1ccnc1,-3.73%
18,CCCCNC(=O)Nc1ccc(C(O)(C(=O)OC)C(F)(F)F)cc1 (stereo not given),-4.53%
19,COc1cccc(CN2CCN(C(=O)COc3ccc4ccccc4c3)CC2)c1,33.9%
20,C=CCn1c(O)c(C=Nc2ccc(N(CC)CC)cc2)c(=O)[nH]c1=O,4.7%
21,CC1(C)NCCN2C(=O)CSC21 (stereo not given),-1.76%
22,O=C(CCCN1CCC2(CC1)C(=O)NCN2c1ccccc1)c1ccc(F)cc1,54.1% (active)
23,COc1ccc(C2SCC(=O)Nc3c2c(=O)[nH]n3C2CCCCCC2)cc1 (stereo not given),25.3%
